Results published in PubChem BioAssay (NCI).
Compounds without any hit were thinned out: in the full panel of roughly 83,000, 20% have a hit.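 Percent growth is the endpoint: 0 to 100 indicates growth inhibition (40 means 60% inhibition), 0 means no net growth, and negative values indicate cell death.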 Activity calls are given as the source filed them. The calls were made as follows: active = growth percent below 10; inactive = the rest.

Columns and labels:
Assay in all cases: NCI-60 one-dose screen, 48 h (100 = growth as untreated, 0 = no growth, -100 = all killed)
Conditions in all cases: 10 µM unless noted
NCI-H23 lung = system: NCI-H23 lung
NCI-H226 lung = system: NCI-H226 lung
NCI-H322M lung = system: NCI-H322M lung
HOP-62 NSCLC = system: HOP-62 NSCLC
NCI-H460 lung = system: NCI-H460 lung
HOP-92 NSCLC = system: HOP-92 NSCLC
NCI-H522 lung = system: NCI-H522 lung
A549/ATCC NSCLC = system: A549/ATCC NSCLC
786-0 renal = system: 786-0 renal
COLO 205 colon = system: COLO 205 colon
DU-145 prostate = system: DU-145 prostate
K-562 leukemia = system: K-562 leukemia
MALME-3M melanoma = system: MALME-3M melanoma
MDA-MB-231 breast = system: MDA-MB-231 breast
RXF 393 renal = system: RXF 393 renal
SF-268 CNS = system: SF-268 CNS
SF-295 CNS = system: SF-295 CNS
SF-539 CNS = system: SF-539 CNS
UACC-257 melanoma = system: UACC-257 melanoma
M14 melanoma = system: M14 melanoma

Measured: growth

O=C1C(Cl)=C(Nc2ccc3cn[nH]c3c2)C(=O)c2ccccc21
active: NCI-H23 lung -70.1% | NCI-H226 lung -4.83% | NCI-H322M lung -27.4% | HOP-62 NSCLC -6.04% | NCI-H460 lung 4.67% | HOP-92 NSCLC -80.4% | NCI-H522 lung -84.7% | 786-0 renal -99.4% | COLO 205 colon -85.5% | DU-145 prostate -100% | K-562 leukemia -50% | MALME-3M melanoma -88.7% | MDA-MB-231 breast -50.3% | RXF 393 renal -95.9% | SF-268 CNS -98.7% | SF-295 CNS 5.88% | M14 melanoma -83.8%
inactive: A549/ATCC NSCLC 39.7% | SF-539 CNS 10.5% | UACC-257 melanoma 19.3%

CCn1cc(-c2[nH]c(=S)ncc2-c2ccc(Cl)cc2)c(-c2ccc(Br)cc2)n1
inactive: NCI-H23 lung 85.8% | NCI-H226 lung 94% | NCI-H322M lung 96.5% | HOP-62 NSCLC 61.6% | NCI-H460 lung 58.5% | HOP-92 NSCLC 104% | NCI-H522 lung 58.5% | A549/ATCC NSCLC 72.2% | 786-0 renal 101% | COLO 205 colon 94% | DU-145 prostate 100% | K-562 leukemia 120% | MALME-3M melanoma 108% | MDA-MB-231 breast 89.1% | RXF 393 renal 109% | SF-268 CNS 75.1% | SF-295 CNS 68.4% | SF-539 CNS 87.5% | UACC-257 melanoma 84.8% | M14 melanoma 66.7%

COCCCNc1nc(NC(=O)c2cc(Br)cc(C(F)(F)F)c2)cc(-c2cccnc2)n1
inactive: NCI-H23 lung 103% | NCI-H226 lung 91.8% | NCI-H322M lung 99.9% | HOP-62 NSCLC 91.8% | NCI-H460 lung 85.7% | HOP-92 NSCLC 57.9% | NCI-H522 lung 83.6% | A549/ATCC NSCLC 82% | 786-0 renal 85.8% | COLO 205 colon 96.4% | DU-145 prostate 100% | K-562 leukemia 73.3% | MALME-3M melanoma 99.7% | MDA-MB-231 breast 75.8% | RXF 393 renal 103% | SF-268 CNS 90.5% | SF-295 CNS 89.2% | SF-539 CNS 94% | UACC-257 melanoma 91% | M14 melanoma 96.5%

O=C1Nc2ccccc2/C1=C/C(=O)c1ccc(N2CCOCC2)cc1
inactive: NCI-H23 lung 87.4% | NCI-H226 lung 100% | NCI-H322M lung 104% | HOP-62 NSCLC 100% | NCI-H460 lung 101% | HOP-92 NSCLC 71.9% | NCI-H522 lung 35.7% | A549/ATCC NSCLC 96% | 786-0 renal 94.1% | COLO 205 colon 101% | DU-145 prostate 74% | K-562 leukemia 75% | MALME-3M melanoma 75.9% | MDA-MB-231 breast 88.4% | RXF 393 renal 92.2% | SF-268 CNS 86.5% | SF-295 CNS 99.1% | SF-539 CNS 90.8% | UACC-257 melanoma 95.7% | M14 melanoma 99.7%

CN(C)CCOc1ccc(/C(=C(/CCCl)c2ccccc2)c2ccccc2)cc1
active: HOP-62 NSCLC -18.8% | NCI-H460 lung -73.3% | HOP-92 NSCLC -4.94% | 786-0 renal -28.5% | COLO 205 colon -93.6% | K-562 leukemia 1.34% | MALME-3M melanoma -57.8% | MDA-MB-231 breast -11% | RXF 393 renal -41.7% | SF-295 CNS 4.51% | SF-539 CNS 1.72% | UACC-257 melanoma -52.4% | M14 melanoma -52.2%
inactive: NCI-H23 lung 28.5% | NCI-H226 lung 59.1% | NCI-H322M lung 37.1% | NCI-H522 lung 10.8% | A549/ATCC NSCLC 26.4% | DU-145 prostate 49.6% | SF-268 CNS 33%

CCCCCCCCN(CCCCCCCC)CC(O)c1ccc(Cl)c(C)c1Cl (stereo not given)
inactive: NCI-H23 lung 65% | NCI-H226 lung 94.4% | NCI-H322M lung 81.8% | HOP-62 NSCLC 89.3% | NCI-H460 lung 72.8% | HOP-92 NSCLC 71.2% | NCI-H522 lung 65.6% | A549/ATCC NSCLC 78% | 786-0 renal 91.7% | COLO 205 colon 60.5% | DU-145 prostate 105% | K-562 leukemia 67.9% | MALME-3M melanoma 102% | MDA-MB-231 breast 59.1% | RXF 393 renal 87.6% | SF-268 CNS 91.9% | SF-295 CNS 59.6% | SF-539 CNS 94.3% | UACC-257 melanoma 89.4% | M14 melanoma 85.2%

CCN(CC)c1cc(N)c(Cc2c(N)cc(N(CC)CC)cc2Cl)c(Cl)c1
inactive: NCI-H23 lung 11.1% | NCI-H226 lung 45.6% | NCI-H322M lung 96.9% | HOP-62 NSCLC 51.8% | NCI-H460 lung 35% | HOP-92 NSCLC 26.1% | A549/ATCC NSCLC 47% | 786-0 renal 74.3% | COLO 205 colon 21.4% | DU-145 prostate 67.4% | K-562 leukemia 19.2% | MALME-3M melanoma 44.6% | MDA-MB-231 breast 48.5% | RXF 393 renal 63.7% | SF-268 CNS 36.6% | SF-295 CNS 31.8% | SF-539 CNS 44.2% | UACC-257 melanoma 12.4% | M14 melanoma 52.5%
active: NCI-H522 lung -3.79%
